The nature of assay [1]: TOX21_p53_BLA_p2_viability: Viability Assessment in the Tox21 HCT-116 p53 Agonism Beta-lactamase Assay, Phase 2 (AID 2283591).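 Also: compound exposure lasted 16 h at 37 °C; actives lower the ATP signal meaning cytotoxicity.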 A digest of the protocol:
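HCT116 p53-bla cells, 4000/well, dosed after 5 h plating (217-fold dilution of DMSO stocks) and incubated 16 h at 37C. Viability taken as cellular ATP by CellTiter-Glo luminescence after 30 min RT; signal loss marks cytotoxicity.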

Assay [2] deals with Cellular tumor antigen p53 (Homo sapiens) (UniProt P04637). In words: TOX21_p53_BLA_p2_ratio: Tox21 HCT-116 p53 Agonism Beta-lactamase Assay, Ratio, Phase 2 (AID 2283592). A digest of the protocol: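 In this cell-based reporter format, HCT116 cells were dosed with chemicals delivered from DMSO by 217-fold dilution and incubated 16 h at 37C. Emission at 460 and 530 nm after 2 h CCF4-AM loading provided the ratio, fitted upward versus DMSO.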
Cellular tumor antigen p53 (Homo sapiens), sequence (P04637 whole entry, looked up): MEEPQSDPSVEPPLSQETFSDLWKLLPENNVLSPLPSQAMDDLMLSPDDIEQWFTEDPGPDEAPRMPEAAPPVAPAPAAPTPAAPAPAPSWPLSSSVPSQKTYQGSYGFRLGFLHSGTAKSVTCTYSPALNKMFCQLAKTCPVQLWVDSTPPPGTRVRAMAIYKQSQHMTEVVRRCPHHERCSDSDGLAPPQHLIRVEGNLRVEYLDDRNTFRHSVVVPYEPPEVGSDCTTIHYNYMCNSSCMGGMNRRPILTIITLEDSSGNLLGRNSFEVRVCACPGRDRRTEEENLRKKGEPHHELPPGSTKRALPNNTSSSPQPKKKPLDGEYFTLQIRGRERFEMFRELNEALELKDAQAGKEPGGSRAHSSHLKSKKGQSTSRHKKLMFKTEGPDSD

The nature of assay [3]: TOX21_p53_BLA_p3_viability: Viability Assessment in the Tox21 HCT-116 p53 Agonism Beta-lactamase Assay, Phase 3 (AID 2283593).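 Also: cells exposed to compound for 16 h before reading.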 A digest of the protocol:
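HCT116 cells, 4000/well, dosed 5 h after plating by pin transfer (217-fold dilution from DMSO stock) and incubated 16 h at 37C, 5% CO2. Viability read as ATP luminescence with CellTiter-Glo after 30 min at room temperature.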

Assay [4] concerns the target Cellular tumor antigen p53 (Homo sapiens) (UniProt P04637). As to the kind of experiment: TOX21_p53_BLA_p3_ratio: Tox21 HCT-116 p53 Agonism Beta-lactamase Assay, Ratio, Phase 3 (AID 2283596). A digest of the protocol: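 HCT116 p53-bla cells (4000/well) given compound in DMSO (217-fold dilution) after 5 h, incubated 16 h at 37C. CCF4-AM substrate 2 h at room temperature; 460/530 nm emission ratio, gain fitted against DMSO.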

A short description of assay [5]: TOX21_p53_BLA_p4_viability: Viability Assessment in the Tox21 HCT-116 p53 Agonism Beta-lactamase Assay, Phase 4 (AID 2283597).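 Also: hits lower the luminescence signal meaning cytotoxicity.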 A digest of the protocol:
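We seeded HCT116 p53 reporter cells at 4000/well and waited 5 h. We then added compounds in DMSO at a 217-fold dilution and incubated for 16 h. Viability was read as CellTiter-Glo luminescence after 30 min at RT.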

Assay [6] can be described thus: TOX21_p53_BLA_p5_viability: Viability Assessment in the Tox21 HCT-116 p53 Agonism Beta-lactamase Assay, Phase 5 (AID 2283600). A digest of the protocol:
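Compounds, pinned from DMSO at 217-fold dilution, were left on the cells for 16 h. The viability endpoint was ATP content measured by CellTiter-Glo luminescence, where falling signal reflects cytotoxicity.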

Assay [7] deals with Cellular tumor antigen p53 (Homo sapiens) (UniProt P04637). In words: TOX21_p53_BLA_p4_ratio: Tox21 HCT-116 p53 Agonism Beta-lactamase Assay, Ratio, Phase 4 (AID 2283601). A digest of the protocol: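 HCT-116 p53 beta-lactamase reporter cells (4000/well) preincubated 5 h, then compound (217-fold dilution of DMSO stock) for 16 h at 37C. CCF4-AM substrate added 2 h at room temperature; 460/530 nm emission ratio fitted upward versus DMSO.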

Assay [8] deals with PGR (gene 5241) (UniProt P06401). In words: TOX21_PR_BLA_Followup_Antagonist_ratio: Tox21 HEK293 Progesterone Receptor (PR) Antagonism Beta-lactamase Follow-Up Assay, Ratio (AID 2283934). A digest of the protocol:
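PR-UAS-bla HEK293T cells in medium with 2% charcoal-stripped FBS were treated with compounds plus 1 nM (final) promegestone (R5020) for 16 hr at 37C. LiveBLAzer B/G FRET substrate was then added for 2 h at room temperature; signal is cleaved/uncleaved substrate ratio versus DMSO.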

A short description of assay [9]: TOX21_PR_BLA_Followup_Agonist_viability: Viability Assessment in the Tox21 HEK293 Progesterone Receptor (PR) Agonism Beta-lactamase Follow-Up Assay (AID 2283935).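 Also: signal loss means lower viability so actives are cytotoxic.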 A digest of the protocol:
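PR-UAS-bla HEK293T cells in 2% charcoal-stripped FBS medium, compound added after 6 hr plating, 16 hr at 37C/5% CO2. After bla FRET read, CellTiter-Glo added; luminescence read after 30 min at room temperature; signal loss marks cytotoxicity.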

Assay [10] is described as follows: TOX21_PR_BLA_Followup_Antagonist_viability: Viability Assessment in the Tox21 HEK293 Progesterone Receptor (PR) Antagonism Beta-lactamase Follow-Up Assay (AID 2283936).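 Also: hits lower the luminescence signal meaning cytotoxicity.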 A digest of the protocol:
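PR-UAS-bla HEK293T cells (3,000/well, 2% charcoal-stripped FBS) given compound plus R5020 agonist, 16 h at 37C. CellTiter-Glo added after bla read, 30 min at room temperature; luminescence loss indicates cytotoxicity.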

Assay [11] has as its target PGR (gene 5241) (UniProt P06401). In words: TOX21_PR_LUC_Followup_Antagonist: Tox21 HEK293 Progesterone Receptor (PR) Antagonism Luciferase Follow-Up Assay (AID 2283938).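 Also: curve fitted upward as signal gain over DMSO baseline despite antagonist label.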 A digest of the protocol: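 Luminescence from ONE-Glo reagent, measured after 30 min at room temperature, served as readout. Cells (HEK293 carrying PR-A-luc) had been treated 16 h at 37C with DMSO-dissolved compounds. Activity was fitted against DMSO controls.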

Assay [12] can be described thus: TOX21_PR_LUC_Followup_Antagonist_viability: Viability Assessment in the Tox21 HEK293 Progesterone Receptor (PR) Antagonism Luciferase Follow-Up Assay (AID 2283940). A digest of the protocol:
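HEK293-PR-A-luc cells, precultured 5 days in assay medium with 10% charcoal-stripped FBS, were seeded at 3,000 cells/well, treated with compounds in DMSO for 16 h at 37C, and viability was read as cellular ATP by CellTiter-Glo luminescence.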

Assay [13] is described as follows: TOX21_PR_LUC_Followup_Agonist_viability: Viability Assessment in the Tox21 HEK293 Progesterone Receptor (PR) Agonism Luciferase Follow-Up Assay (AID 2283941).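 Also: loss of signal means cytotoxicity so actives lower viability.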 A digest of the protocol: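 HEK293-PR-A-luc cells, pre-cultured 5 days in 10% charcoal-stripped FBS, were seeded at 3,000 cells/well, rested 5 h at 37C, then given compound in DMSO for 16 h at 37C. Cellular ATP was read by CellTiter-Glo luminescence; signal loss indicates cytotoxicity.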

Assay [14] in a line: CCTE_Deisenroth_DEVTOX-GLR_legacy_CellCount: (Legacy) Viability Assessment in CCTE's DevTox GLR-Endo Assay, Deisenroth Lab (AID 2284331; active = hit-call score of the fitted dose curve at least 0.9, where 1 is the maximum; inactive = score below 0.9). To be noted: actives raise or lower the signal. A digest of the protocol:
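RUES2-GLR human pluripotent cells were seeded 24 h, then differentiated 48 h with two compound doses at 24 h intervals (10-point, 1 nM - 200 uM). Fixed nuclei were imaged and counted; bidirectional fitting versus 0.2% DMSO.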

Assay [15] relates to SRY-box transcription factor 17 (SOX17) Protein Expression, Deisenroth Lab, SOX17 (gene 64321). As to the kind of experiment: CCTE_Deisenroth_DEVTOX-GLR_legacy_Sox17: (Legacy) CCTE's DevTox GLR-Endo Assay Evaluation of SRY-box transcription factor 17 (SOX17) Protein Expression, Deisenroth Lab (AID 2284341; active = hit-call score of the fitted dose curve at least 0.9, where 1 is the maximum; inactive = score below 0.9). To be noted: actives raise or lower the signal. A digest of the protocol: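 Percent SOX17-positive cells, scored by high-content imaging as mean intensity exceeding pluripotent-control median by 5x BMAD, divided by cell count. Human RUES2-GLR endoderm differentiation, 48 h, two exposures 24 h apart, 1 nM–200 uM; DMSO-referenced bidirectional fitting.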

Assay [16] has as its system SRY-box transcription factor 2 (SOX2) Protein Expression, Deisenroth Lab, SOX2 (gene 6657). As to the kind of experiment: CCTE_Deisenroth_DEVTOX-GLR_legacy_Sox2: (Legacy) CCTE's DevTox GLR-Endo Assay Evaluation of SRY-box transcription factor 2 (SOX2) Protein Expression, Deisenroth Lab (AID 2284346; active = hit-call score of the fitted dose curve at least 0.9, where 1 is the maximum; inactive = score below 0.9). A digest of the protocol: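 RUES2-GLR human pluripotent cells were differentiated for 48 h with two chemical doses 24 h apart, over 1 nM-200 uM. Sox2+ cells were those above 5x BMAD of the endoderm-control median; percent Sox2+ minus the 0.2% DMSO median was used, from n=4 replicates.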

In assay [17] the test system is SRY-box transcription factor 17 (SOX17) Protein Expression, Deisenroth Lab, SOX17 (gene 64321). As to the kind of experiment: CCTE_Deisenroth_DEVTOX-GLR_Endo_SOX17: CCTE's DevTox GLR-Endo Assay Evaluation of SRY-box transcription factor 17 (SOX17) Protein Expression, Deisenroth Lab (AID 2284413; active = hit-call score of the fitted dose curve at least 0.9, where 1 is the maximum; inactive = score below 0.9). A digest of the protocol:
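RUES2-GLR human pluripotent cells were differentiated toward endoderm for 48 h and received two compound doses 24 h apart (1 nM - 200 uM, 10 points). High-content imaging of fixed cells gave the percent SOX17+ cells per cell count, expressed as percent change versus 0.2% DMSO.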

For assay [18], the system named is Brachyury (BRA) Protein Expression, TBXT (gene 6862). In words: CCTE_Deisenroth_DEVTOX-GLR_Endo_BRA: CCTE's DevTox GLR-Endo Assay Evaluation of Brachyury (BRA) Protein Expression, Deisenroth Lab (AID 2284417; active = hit-call score of the fitted dose curve at least 0.9, where 1 is the maximum; inactive = score below 0.9). A digest of the protocol:
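Endpoint is the fraction of BRA reporter-positive cells over total nuclei, corrected by subtracting the 0.2% DMSO value. Chemicals (1 nM - 200 uM, 10 points) were dosed twice during 48 h differentiation of RUES2-GLR cells, read by imaging.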

A short description of assay [19]: CCTE_Deisenroth_DEVTOX-GLR_Endo_CellCount: Viability Assessment in CCTE's DevTox GLR-Endo Assay, Deisenroth Lab (AID 2284420; active = hit-call score of the fitted dose curve at least 0.9, where 1 is the maximum; inactive = score below 0.9). A digest of the protocol:
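Nuclei counted by fluorescence microscopy as a surrogate for cell number, expressed as percent change relative to 0.2% DMSO control. Human RUES2-GLR cells, 48 h differentiation, dosed twice; 1 nM - 200 uM series.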

The test system of assay [20] is SRY-box transcription factor 17 (SOX17) Protein Expression, Deisenroth Lab, SOX17 (gene 64321). In words: CCTE_Deisenroth_DEVTOX-GLR_Pluri_SOX17: CCTE's DevTox GLR-Pluri Assay Evaluation of SRY-box transcription factor 17 (SOX17) Protein Expression, Deisenroth Lab (AID 2284427). A digest of the protocol:
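Readout: percent SOX17+ cells (SOX17+ count/cell count) by high-content imaging of an inducible fluorescent reporter, corrected for 0.2% DMSO solvent control. RUES2-GLR cells, 48 h differentiation, dosed twice at 24 h intervals, 1 nM - 200 uM.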

Assay [21] is described as follows: CCTE_Deisenroth_DEVTOX-GLR_Pluri_CellCount: Viability Assessment in CCTE's DevTox GLR-Pluri Assay Evaluation of Total Cell Counts, Deisenroth Lab (AID 2284430; active = hit-call score of the fitted dose curve at least 0.9, where 1 is the maximum; inactive = score below 0.9). A digest of the protocol: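 RUES2-GLR human pluripotent cells, seeded 24 h, then differentiated 48 h with two chemical exposures 24 h apart; 10-point series 1 nM - 200 uM. Fixed, nuclear-stained, imaged (5 fields/well); nuclei count as % change vs 0.2% DMSO.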

The structures appear in SMILES notation. Records with an inconclusive call do not appear. Active and inactive are the calls of the source. The calls were made as follows, unless noted: active = hit-call score of the fitted dose curve at least 0.9, where 1 is the maximum; inconclusive = response in the unintended direction; inactive = score below 0.9.

PGR (gene 5241), sequence (P06401 whole entry, looked up): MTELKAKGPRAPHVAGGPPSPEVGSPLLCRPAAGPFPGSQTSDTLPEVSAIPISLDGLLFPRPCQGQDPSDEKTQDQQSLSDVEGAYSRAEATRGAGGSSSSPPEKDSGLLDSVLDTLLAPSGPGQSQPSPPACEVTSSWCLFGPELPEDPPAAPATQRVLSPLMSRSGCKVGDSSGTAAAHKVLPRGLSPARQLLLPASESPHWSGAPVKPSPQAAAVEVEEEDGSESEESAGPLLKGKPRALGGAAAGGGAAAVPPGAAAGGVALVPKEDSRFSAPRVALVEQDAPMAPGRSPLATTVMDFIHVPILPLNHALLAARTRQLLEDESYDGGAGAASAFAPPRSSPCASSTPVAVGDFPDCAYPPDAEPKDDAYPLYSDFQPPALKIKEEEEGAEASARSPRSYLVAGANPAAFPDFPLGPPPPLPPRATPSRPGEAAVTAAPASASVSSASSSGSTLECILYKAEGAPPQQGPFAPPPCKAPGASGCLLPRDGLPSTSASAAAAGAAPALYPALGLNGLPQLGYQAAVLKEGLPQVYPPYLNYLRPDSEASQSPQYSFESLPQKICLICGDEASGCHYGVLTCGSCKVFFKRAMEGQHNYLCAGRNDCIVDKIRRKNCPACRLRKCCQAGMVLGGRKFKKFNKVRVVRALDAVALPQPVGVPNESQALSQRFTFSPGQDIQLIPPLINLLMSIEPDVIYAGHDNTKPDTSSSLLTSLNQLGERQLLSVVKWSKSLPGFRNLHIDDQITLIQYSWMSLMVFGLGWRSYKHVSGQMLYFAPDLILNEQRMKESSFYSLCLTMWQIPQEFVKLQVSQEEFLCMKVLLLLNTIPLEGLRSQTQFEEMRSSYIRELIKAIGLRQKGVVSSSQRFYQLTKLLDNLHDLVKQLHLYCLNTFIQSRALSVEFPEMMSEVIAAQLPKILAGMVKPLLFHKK

As for `O=C(O)CCCCCC(=O)O`, the call in [1], in assay [2], in [3], in assay [4], in assay [5] and in [6] was inactive. The outcome in [7] was inactive.

`OCC(CBr)(CBr)CBr`: the call in assay [1], in assay [2], in [3], in assay [4], in [5] and in assay [7] was inactive.

Take `OCCCNc1ccccc1`: the call in assay [1], in assay [2], in [3], in [4], in assay [5] and in assay [6] was inactive. For the same compound, the outcome in assay [7] was inactive.

With `C[C@]12CCC(=O)C=C1CC[C@@H]1[C@@H]2CC[C@@]2(C)[C@H]1CC[C@]2(O)C(=O)CO`, the result in assay [1], in [2], in [3], in assay [4], in assay [5] and in [6] was inactive. In addition, the result (in assay [7]; in the assay with PGR (gene 5241) [8]; in assay [9]; in assay [10]; with PGR (gene 5241) [11]; in [12]) was inactive. Further, the call in assay [13] was inactive.

By AC50 is commonly meant the concentration at which the activity in the assay is half-maximal. Take `O=C(c1ccc(F)cc1)C1CCN(CCn2c(=O)[nH]c3ccccc3c2=O)CC1`: the call in assay [1], in assay [2], in assay [3], in [4], in assay [5] and in assay [6] was inactive. The outcome in assay [7] and in assay [21] was inactive. Also, the AC50 in assay [14] was 58.8 µM (active); in [15], 39.9 µM (active); in [16], 9.92 µM (active); in assay [17] it was 37.9 µM (active); in assay [18] it was 70 µM (active); in [19] it was 58.4 µM (active). In addition, the AC50 in [20] was 100 µM (active).

Take `OC(CCN1CCCC1)(c1ccccc1)C1CCCCC1` (centres undefined): the compound was classed as inactive in [1], in assay [2], in assay [3], in assay [4], in [5] and in assay [6]. Further, the outcome in assay [7] was inactive.

Take `C=C[C@]1(C)C[C@@H](OC(=O)CSC(C)(C)CNC(=O)[C@H](N)C(C)C)[C@]2(C)[C@H](C)CC[C@]3(CCC(=O)[C@H]32)[C@@H](C)[C@@H]1O`: the result in assay [1], in [2], in assay [3], in [4], in assay [5] and in assay [6] was inactive. Besides, the outcome in assay [7] was inactive.

`O=C(CO)[C@@H](O)[C@H](O)[C@H](O)CO`: the compound was classed as inactive in assay [1], in assay [2], in assay [3], in assay [4], in assay [5] and in assay [7].

As to `OC(CN1CCC(Cc2ccc(F)cc2)CC1)c1ccc(Cl)cc1` (centres undefined), the result in [1], in assay [2], in [3], in assay [4], in [5] and in [6] was inactive. Further, the outcome in assay [7] was inactive.

For the compound `CCN(CC)c1ccc2c(-c3ccc(S(=O)(=O)O)cc3S(=O)(=O)[O-])c3ccc(=[N+](CC)CC)cc-3oc2c1`, the result in assay [1], in assay [2], in assay [3], in [4], in [5] and in assay [6] was inactive. In assay [7], the result was inactive.

On to `Nc1ccc(N=Nc2ccccc2)c(N)c1`, for which the outcome in assay [1], in [2], in [3], in assay [4], in assay [5] and in assay [6] was inactive. For the same compound, the result in assay [7] was inactive.
